Source: PubChem BioAssay (National Center for Advancing Translational Sciences (NCATS))
Most compounds without a hit are left out; they make up all but 21% or so of the library.
NS1 function inh = inhibitors of influenza NS1 protein function. Potency, µM (highest dose often 46.1 µM). 270,000 compounds, 0.4% hits. AID 2326; calls by dose curve; further: actives are rising curves; nearly all actives have a fitted effect of over 50% in size
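Growth recovery, yeast-based: influenza A NS1 expressed in S. cerevisiae causes slow growth, and suppressors are detected by OD600. The parent strain without NS1 is used as positive control.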
Shiga toxin inh = blocks Shiga toxin action in Vero cells; inhibition, % at 38.7 µM; 290,000 compounds, 9.2% hits; Vero cells, Shiga toxin protein synthesis inhibition reporter; in the data active means inhibition mostly above about 28%, no sharp cut-off; inactive means mostly below about 43%
SARS PLP yeast = SARS-CoV PLP inhibition in yeast. S. cerevisiae expressing SARS-CoV PLpro, growth rescue. 330,000 compounds, 0.19% hits. Potency, µM (series often up to 32.9 µM), most hits filed as activators. AID 485353; calls by dose curve; further: nearly all actives have a fitted effect of over 55% in size
Pf growth 48h = inhibits P. falciparum growth in the first generation, 48 h; Potency, µM (titrated, usually from 28.7 µM), most hits filed as inhibitors; 310,000 compounds, 5.9% hits; P. falciparum luciferase growth in erythrocytes, 48 h
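First compound was added to culture medium, then infected red cells at 0.1% parasitemia and 2% hematocrit (final). After incubation at 37 C under 5% CO2, luciferase detection reagent was dispensed and light output recorded.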
CHX counter = counter-screen hit for Shiga toxin inhibitors, cycloheximide; cell reporter, cycloheximide protein synthesis inhibition counterscreen; max response, %; 300,000 compounds, 12% hits; in the data active means max response mostly above about 13%, no sharp cut-off; inactive means mostly below about 14%; further: read at 38.3 µM for the half of the compounds with a filed dose
Pf growth 96h = P. falciparum growth inhibition at 96 hour, primary screen for plastid delayed-death inhibitors | P. falciparum luciferase reporter growth, 96 h | 320,000 compounds, 6.9% hits | Potency, µM (top dose mostly 28.7 µM), actives largely listed as inhibitors
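Two-generation exposure (96 h) targets delayed-death phenotype. Reporter parasites carrying integrated firefly luciferase, in red cells at 2% hematocrit and 0.05% parasitemia final, kept at 37 C, 5% CO2; luminescence loss indicates inhibition.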
Hits are given with their value; i = inactive; ? = inconclusive; nt = no result shown; + = active, no number. Unless noted, the call rests on the fitted dose curve; in most records, active means well fitted inhibition curve with a large enough effect; inconclusive means small, poorly fitted or top-dose-only effect, or another doubt; inactive means no such curve, though single readings can be large or run the other way.

SMILES | NS1 function inh | Shiga toxin inh | SARS PLP yeast | Pf growth 48h | CHX counter | Pf growth 96h
CC(=O)Nc1ccc2c(c1)nc(CCN1CCC(C)CC1)n2C | i | i | i | nt | i | i
Cc1cccc(N2CCN(C(=O)CSc3nnnn3C3CC3)CC2)c1C | nt | nt | i | ? | nt | ?
c1ccc(NCc2cccnc2)cc1 | i | i | i | i | i | i
Cc1ccc(S(=O)(=O)/N=C2\C=C(Nc3cccc(C(=O)O)c3)C(=O)c3ccccc32)cc1 | i | i | i | 4.65µM | i | i
CCCCOC(=O)n1c(=S)oc2cc(Cl)ccc21 | i | 100.6 | i | i | 23.6 | i
CC1CCN(CCc2nc3cc(NC(=O)COc4ccc([N+](=O)[O-])cc4)ccc3n2C)CC1 | i | i | i | 3.7µM | i | ?
C=CCNC(=O)CSCc1ccc(Br)cc1 | i | i | i | i | i | i
Cc1nn(C)c(Oc2ccccc2)c1CCNS(=O)(=O)c1ccccc1 | i | i | i | ? | i | i
COc1cc(C(=O)Nc2ccc3c(c2)ncn3C)cc(OC)c1OC | i | nt | i | ? | i | i
O=C1CC(c2ccccc2)CC(O)=C1C=Nc1ccccc1 (centres undefined) | nt | 92.3 | i | i | 30.3 | i
Cc1ccc2cc(C#N)c(N3CCN(C(=O)c4ccccc4)CC3)nc2c1 | i | i | i | ? | i | ?
O=[N+]([O-])c1ccc(O)c(/C=N/Nc2nn[nH]n2)c1 | nt | i | i | ? | i | i
CC(NC1CCCCC1)C(O)C12CC3CC(CC(C3)C1)C2 (centres undefined) | i | i | i | 7.38µM | i | nt
Cc1cc(C)nc(NC(N)=NC(C)c2ccccc2)n1 (centres undefined) | i | i | i | 15µM | i | ?
Nc1nnc(CSc2ccc(Cl)cc2)s1 | i | i | i | i | 50 | ?
Cc1[nH]c2ccccc2c1/C=N/NC(N)=S | i | i | i | i | i | ?
CC(OC(=O)/C=C/c1ccc2ccccc2n1)C(=O)N(C)c1ccccc1 (centres undefined) | nt | nt | i | ? | nt | i
CCOc1cc(N2CCOCC2)c(OCC)cc1NC(=O)CN1CCC(Cc2ccccc2)CC1 | i | i | i | i | i | ?
CC(C)NC(=O)NC(=O)CN1C(=O)NC(Cc2c[nH]c3ccccc23)C1=O (centres undefined) | nt | i | i | i | i | i
Cc1ccc(S(=O)(=O)N2CCOCC2)cc1NC(=O)COc1cccc(-n2cnnn2)c1 | nt | nt | i | ? | nt | ?
CC(C)c1ccc(NC(=O)C(c2ccccc2)N2CC(=O)Nc3ccccc32)cc1 (centres undefined) | i | + | i | i | 33 | ?
O=C(OCC(=O)N1CCc2ccccc21)c1ccccn1 | i | i | i | i | 31.7 | ?
COc1ccc(-c2nnc(NC(=O)c3cccs3)s2)c(OC)c1 | i | i | i | i | i | i
COc1cccc(NC(=O)CSc2ccc(-c3sc(C)nc3C)nn2)c1 | i | i | i | ? | i | ?
CCC1(C)Nc2ccccc2C(=O)N1O (centres undefined) | i | i | i | ? | i | i
SMILES | NS1 function inh | Shiga toxin inh | SARS PLP yeast | Pf growth 48h | CHX counter | Pf growth 96h
Cc1ccccc1NS(=O)(=O)c1ccc2c(c1)NC(=O)CCS2 | i | i | i | i | i | 12µM
O=C(NNc1c(F)c(F)cc(F)c1F)c1cc2ccccc2oc1=O | nt | 112 | i | i | 50 | i
O=C(Nc1ccc(NC(=O)c2cccs2)cc1)c1ccccc1 | i | 46 | i | i | 24 | i
CCOC(=O)C1(Cc2cccc(OC)c2)CCN(Cc2cccc(OC)c2O)CC1 | i | i | i | ? | i | 13.1µM
C=CCn1c(SCC(=O)N(C)c2c(N)n(Cc3ccccc3)c(=O)[nH]c2=O)nnc1-c1ccccc1OC | i | i | i | i | i | i
C=CCOc1c(Cl)cc(CNc2nccs2)cc1OC | nt | i | i | i | i | ?
COc1cc(C(=O)N2CCCN(c3nc4cc(C)ccc4cc3C#N)CC2)cc(OC)c1OC | i | i | i | 8.3µM | i | nt
COc1ccccc1C(=O)NNC(=O)c1ccccc1Br | i | nt | i | i | 13 | 10µM
CC(=O)Nc1ccccc1OCc1nnc(-c2ccc(Cl)cc2)o1 | i | i | i | i | 28 | i
